# Assay outcomes (PubChem BioAssay)
# Shown are actives, neighbours in structure and some others; about 2.9% of the full set was active somewhere.
# GRK2 inh: inhibitors of human GRK2 displacing RNA aptamer; 0.59% of 330,000 active; P25098; bead flow cytometry, FAM-aptamer displacement from GRK2; AID 488847; inhibition of aptamer binding, % at 10 µM;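 active = inhibition of aptamer binding above 40%, roughly 3 SD of noise, on plates passing a quality check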;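 also: median bead fluorescence of bound FAM aptamer so fluorescent compounds give negative values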
# Beta2AR agonist: activates human beta-2 adrenergic receptor causing internalization; AID 504454; response, % (test concentration not listed); Am2.2-beta2AR cells, FAP receptor internalization, flow cytometry; 0.43% of 340,000 active; P07550;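 active = response above a set limit, near 3 SD of response in nonfluorescent compounds, cut at about 42% in these data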
# Target sequence (P07550 whole entry, looked up): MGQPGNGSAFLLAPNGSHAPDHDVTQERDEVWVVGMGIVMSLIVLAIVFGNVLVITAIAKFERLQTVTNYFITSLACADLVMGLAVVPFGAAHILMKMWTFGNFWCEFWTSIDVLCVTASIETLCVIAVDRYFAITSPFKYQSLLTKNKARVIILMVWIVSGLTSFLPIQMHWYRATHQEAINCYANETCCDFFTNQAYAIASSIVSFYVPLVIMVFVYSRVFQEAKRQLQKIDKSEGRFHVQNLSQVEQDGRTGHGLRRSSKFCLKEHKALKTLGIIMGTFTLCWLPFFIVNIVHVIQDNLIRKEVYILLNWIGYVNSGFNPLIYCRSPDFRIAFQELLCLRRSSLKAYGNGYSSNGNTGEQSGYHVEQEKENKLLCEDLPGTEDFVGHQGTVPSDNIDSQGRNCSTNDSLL
# MEKK2 WT-MEK5: raises or lowers MEK5 binding to wildtype human MEKK2 PB1 domain; Q9Y2U5; bead flow cytometry, Alexa488-MEK5 binding to MEKK2 WT; actives lie on both sides; binding response (% of control), % at 10 µM; 1.1% of 290,000 active; in the data active = binding response below about 67% or above about 130%
# MEKK3 PB1 HTS: MEKK3-MEK5 PB1 interaction, increase or decrease; binding response (% of control), % at 10 µM; 1.4% of 290,000 active; bead-based flow cytometry, Alexa488-MEK5 binding to MEKK3; actives lie on both sides; 0 = blocked by unlabeled MEK5, 100 = vehicle; Q99759;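 active = binding response more than 3 SD above or below the average of its plate-row segment, actives on both sides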;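 also: Alexa488 bead fluorescence after subtracting the streptavidin-only scavenger bead signal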
# MEKK2mut PB1 HTS: signal of MEK5 binding to mutant human MEKK2 PB1 domain | bead flow cytometry, Alexa488-MEK5 binding to MEKK2 mutant | percent response, % at 10 µM | 0.35% of 290,000 active | AID 1530; in the data active = percent response above about 24%, passing the limit was not always enough
# MEKK2wt confirm: raises or lowers MEK5 binding to wildtype human MEKK2, retest. shares compounds with MEKK3 PB1 HTS. bead flow cytometry, Alexa488-MEK5 binding to MEKK2 WT; actives lie on both sides. binding response (% of control), % at 10 µM. 2.4% of 5,900 active; in the data active = binding response below about 16% or above about 210%; inactive = in between
# MEKK2mut confirm: signal of MEK5 binding to mutant human MEKK2, retest. shares compounds with MEKK3 PB1 HTS. bead flow cytometry, Alexa488-MEK5 binding to MEKK2 mutant. percent response, % at 10 µM. 2% of 5,900 active; in the data active = percent response mostly above about 71%, no sharp cut-off; inactive = mostly below about 38%;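 also: higher means compound restores mutant binding toward wildtype level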
# MEKK3 confirm: MEKK3-MEK5 PB1 inhibition, single concentration confirmation; bead flow cytometry, Alexa488-MEK5 binding to MEKK3; active compounds read low; shares compounds with MEKK3 PB1 HTS; 1.8% of 5,900 active; AID 1894; binding response (% of control), % at 10 µM;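 active = binding response below 72% of control, or above a set upper limit, though filed actives all read lower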;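 also: 100% = DMSO only wells and 0% = binding blocked by excess unlabeled MEK5; lower values mean stronger disruption of MEK5 binding to MEKK3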
# * = called active by the depositor; nt = not tested or not shown; [ ] = another dose, or the depositor's remark.
SMILES,GRK2 inh,Beta2AR agonist,MEKK2 WT-MEK5,MEKK3 PB1 HTS,MEKK2mut PB1 HTS,MEKK2wt confirm,MEKK2mut confirm,MEKK3 confirm
COc1ccc(-c2[nH]ncc2CN(CCO)Cc2cccs2)c(F)c1,1,1,100,78,-3,nt,nt,nt
O=C(Nc1ccc(C2=CN(Cc3ccccc3)CCC2=O)cc1)OCc1ccccc1,2,4,nt,nt,nt,nt,nt,nt
CC[C@]1(c2cccc(C)c2)C(=O)N(C(=O)OC)N1C(=O)OC,4,8,66*,105,59*,98,2,102
O=C(CSc1nc(C2CCCCC2)nc2ccccc12)NCc1ccco1,2,-23,-1.0*[inhibitor],2.0*[inhibitor],-28,109,7,110
COc1ccccc1N1CCN(S(=O)(=O)c2ccc(Cl)s2)CC1,1,-1,-4.0*[inhibitor],0.0*[inhibitor],-39,25,-21,56*
O=C(CN(C(=O)CNC(=O)c1ccco1)c1ccc(F)cc1)NC1CCCCC1,0,6,97,100,-1,nt,nt,nt
COc1ccccc1NS(=O)(=O)c1cc(NC(=O)c2cc3ccccc3oc2=O)ccc1C,0,-1,105,157*,0,96,-11,98
Cc1ccc(C2OC34CCCCCC3C(C#N)(C(=N)O4)C2(C#N)C#N)cc1 (configuration not stated),2,13,88,56*[inhibitor],-2,99,1,103
CS(=O)(=O)N(CC(=O)Nc1ccccc1C(=O)N1CCOCC1)c1ccc(Cl)cc1,0,-5,43*[inhibitor],44*[inhibitor],-9,99,1,100
O=C(Nc1ccc(Cl)c(C(F)(F)F)c1)NC1CC2CCCC(C1)N2Cc1ccccc1 (configuration not stated),0,nt,215*,106,7,171,33,106
CSc1ccccc1NC(=O)CSc1n[nH]c(C)c1[N+](=O)[O-],0,4,97,101,2,nt,nt,nt
COc1ccc(OC)c(C2C3=C(CCCC3=O)Nc3nnnn32)c1 (configuration not stated),0,7,107,133*,0,99,-3,98
O=C(COc1ccc(Br)cc1CNCCc1ccccc1)NCc1ccccc1,0,24,145*,100,6,150,35,112
O=C(CCCN1C(=O)c2ccccc2C1=O)NCc1ccc(F)cc1,1,-5,117,115,33*,91,-7,90
O=C(/C=C/c1ccc(F)cc1)NCCCN1CCN(CCCNC(=O)/C=C/c2ccc(F)cc2)CC1,0,-6,146*,111,5,196,67,111
COc1ccc(C(=O)C(C)OC(=O)CCN2C(=O)C3CC=CCC3C2=O)cc1 (configuration not stated),0,7,nt,nt,nt,nt,nt,nt
O=C(NNC(=O)c1ccccc1[N+](=O)[O-])c1csc(N2CCOCC2)n1,1,3,nt,nt,nt,nt,nt,nt
O=C(c1nn2c(C(F)(F)F)cc(-c3ccccc3)nc2c1Cl)N1CCN2CCCC2C1 (configuration not stated),nt,-4,99,99,5,nt,nt,nt
Cc1ccc(C)c(C(=O)CCC(=O)OCn2nnc3ccccc3c2=O)c1,0,-3,nt,nt,nt,nt,nt,nt
Cc1ccc2c(c1)N(C(=O)CCC(=O)NCc1cccnc1)CC(C)O2 (configuration not stated),0,6,98,100,-2,nt,nt,nt
CC(C)Cc1ccccc1O,2,nt,101,104,-3,nt,nt,nt
Cc1ccc2cc(C3CC(c4ccco4)=NN3S(C)(=O)=O)c(Cl)nc2c1 (configuration not stated),0,9,79,83,-11,nt,nt,nt
COc1cc(C(=O)N/C(=C\c2cn(S(=O)(=O)N(C)C)c3ccccc23)C(=O)N2CCCC2)cc(OC)c1OC,0,0,95,100,-6,nt,nt,nt
O=C(Nc1c[nH]c(=O)[nH]c1=O)c1ccccc1Cl,2,0,106,101,1,nt,nt,nt
CCC(C)NS(=O)(=O)c1cc2c3c(c1)CCN3C(=O)CC2 (configuration not stated),0,14,98,100,-1,nt,nt,nt
SMILES,GRK2 inh,Beta2AR agonist,MEKK2 WT-MEK5,MEKK3 PB1 HTS,MEKK2mut PB1 HTS,MEKK2wt confirm,MEKK2mut confirm,MEKK3 confirm
O=C(O)c1cccc(NC(=O)c2ccc3c(c2)C(=O)N(C2CCCCC2)C3=O)c1,1,-7,95,97,-3,nt,nt,nt
COc1cccc(C2NC(=O)NC(C)=C2C(=O)OCC2CCCCC2)c1 (configuration not stated),2,23,102,103,7,nt,nt,nt
O=C(OCCNc1nc(-c2ccccc2)nc2ccccc12)c1ccncc1,3,1,133,146*,7,93,-9,88
CNCc1cc(Br)c(OCC(=O)Nc2ccccc2OC)c(OC)c1,0,5,118,102,8,nt,nt,nt
Cc1cc2cc(CNC(=O)c3cc4ccccc4o3)ccc2n1C,87*,nt,nt,45*[inhibitor],-9,57,-19,75
CCOC(=O)N1CCC(N(CCN(C)C)C(=S)Nc2ccccc2OC)CC1,0,8,101,97,-4,nt,nt,nt
COc1nc(NCCc2ccc(OC)c(OC)c2)nc(OC)n1,2,-4,105,103,10,nt,nt,nt
CC(=O)Nc1c(C(=O)N2CCCCCC2)cnn1-c1ccccc1,0,-1,86,81*[inhibitor],-11,105,-5,102
COC(=O)C1(CC2CC(c3ccc(Cl)cc3)=NO2)CCN(C(=O)OC(C)(C)C)CC1 (configuration not stated),nt,6,nt,nt,nt,nt,nt,nt
COc1ccc(/C=C2\SC(=S)N(CCC(=O)Nc3ccc(O)cc3)C2=O)cc1,0,1,98,99,3,nt,nt,nt
O=C(Nc1ccc(Cl)c(Cl)c1)C1CCCCC1,0,-16,nt,nt,nt,nt,nt,nt
C/C(=N/NC(=O)c1ccncc1)c1cc2ccc(O)cc2oc1=O,0,-8,156*,103,16,88,-9,91
COCCn1c(=NC(=O)C(C)(C)C)sc2cc([N+](=O)[O-])ccc21,4,5,95,72*[inhibitor],-1,101,-1,101
COc1ccc(C(=O)Nc2ccc(NC(=O)c3cccs3)cc2)cc1Cl,3,3,103,130*,0,96,-2,101
O=C(CNS(=O)(=O)c1ccc(Br)cc1)Nc1ccc2c(c1)OCCO2,nt,-5,100,102,-4,nt,nt,nt
CCCCCOc1ccc(C(=O)NCCC(=O)NCCCC(=O)OCC)cc1,0,0,107,106,3,nt,nt,nt
CN(c1ccccc1)c1ccc(/C=C(\C#N)c2nnc3n2CCCCC3)cc1[N+](=O)[O-],0,0,91,97,1,nt,nt,nt
